# Laboratory results taken from the supplement of paper PMC6555819.
# Assays:
# Experiment in all cases: PBM binding z-score (relative to random genomic background probes); higher = stronger binding; sequences stand for … in GC…GCGATTGACAGCGTAGAATGAAGG
# [1] = test system: PPARg:RXRa DBDmut IVT, anti-RXR (DBD mutation: RXRa K156A/R161A, NR concentration 270 nM, RXRa partner concentration 90 nM)
# Summary of the method: (§1)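 Probes were double-stranded and carried 34-nt variable regions with direct-repeat seeds, single-nucleotide variants, half-site ablations and random human genomic background sequences, printed on custom Agilent 4×180K protein-binding microarrays. Arrays were incubated 1 h with ligand-free nuclear receptor dimers in PBS pH 7.4, 2% milk, 0.02% Triton X-100, 1 mM DTT, 0.2 mg/mL BSA and 0.4 mg/ml salmon testes DNA. Antibodies against each partner (one per run) detected binding, and scanned fluorescence was regression-normalized. Binding z-scores use the random background probes as reference.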
# [2] = test system: PPARg:RXRa IVT, anti-PPARg (NR concentration 270 nM, RXRa partner concentration 90 nM)
# Summary of the method: as §1
# [3] = test system: PPARg DBDmut:RXRa IVT, anti-PPARg (DBD mutation: PPARg1 K132A/R137A, NR concentration 270 nM, RXRa partner concentration 90 nM)
# Summary of the method: as §1
# [4] = test system: PPARg DBDmut IVT, anti-PPARg (DBD mutation: PPARg1 K132A/R137A, NR concentration 270 nM)
# Summary of the method: as §1
# [5] = test system: PPARg homodimer (NR concentration 180 nM)
# Summary of the method: as §1
# [6] = test system: PXR:RXRa (NR concentration 270 nM, RXRa partner concentration 90 nM)
# Summary of the method: as §1
# [7] = test system: PXR homodimer (NR concentration 270 nM)
# Summary of the method: as §1
# [8] = test system: RARa:RXR (NR concentration 270 nM, RXRa partner concentration 90 nM)
# Summary of the method: as §1
# [9] = test system: RARa homodimer (NR concentration 270 nM)
# Summary of the method: as §1
# [10] = test system: RARb:RXRa (NR concentration 270 nM, RXRa partner concentration 90 nM)
# Summary of the method: as §1
# [11] = test system: RARb homodimer (NR concentration 270 nM)
# Summary of the method: as §1
# [12] = test system: RARg:RXRa (NR concentration 270 nM, RXRa partner concentration 90 nM)
# Summary of the method: as §1
# [13] = test system: RARg homodimer (NR concentration 270 nM)
# Summary of the method: as §1
# [14] = test system: RXRa DBDmut IVT, anti-RXR (DBD mutation: RXRa K156A/R161A, NR concentration 90 nM)
# Summary of the method: as §1
# [15] = test system: RXRa homodimer (NR concentration 180 nM)
# Summary of the method: as §1
# [16] = test system: THRa:RXRa (NR concentration 90 nM, RXRa partner concentration 90 nM)
# Summary of the method: as §1
# [17] = test system: THRa homodimer (NR concentration 90 nM)
# Summary of the method: as §1
# [18] = test system: VDR homodimer (NR concentration 270 nM)
# Summary of the method: as §1
Sequence,PBM binding z-score [1],PBM binding z-score [2],PBM binding z-score [3],PBM binding z-score [4],PBM binding z-score [5],PBM binding z-score [6],PBM binding z-score [7],PBM binding z-score [8],PBM binding z-score [9],PBM binding z-score [10],PBM binding z-score [11],PBM binding z-score [12],PBM binding z-score [13],PBM binding z-score [14],PBM binding z-score [15],PBM binding z-score [16],PBM binding z-score [17],PBM binding z-score [18]
TCTAACAGGCCAGAGGGTCACTCAAGAGGTACGG,1.73,0.466,-0.318,-0.0122,1.11,1.86,-0.0848,2.6,-0.0287,2.27,3.05,2.78,2.14,1,2.88,1.71,-0.107,0.997
TATGCTAGGTCAACGATGGTCAGCTAATCTGCTA,2.97,3.84,1.31,1.14,1.14,1.77,-0.438,2.6,-0.282,3.96,3.36,4.02,4.8,0.79,2.62,3.24,0.639,-0.267
TCGAGCAGGTTAGTCGGGGCATTCAGCCAACATA,0.239,0.431,-0.862,-0.407,-0.0263,0.125,-0.131,0.109,-0.676,0.557,0.497,-0.142,-0.25,-0.118,-0.199,1.21,-0.236,0.432
CATCCTAGGTCAGGGCCAGTATAGGAGGAACGTT,3.29,3.82,0.575,-0.518,1.36,0.842,-0.294,1.65,0.477,3.65,2.73,3.24,4.12,0.0171,2.22,2.52,0.878,0.11
CCTATTGGGCCACGAAAGGTCATTGATTCAGTGA,4.26,4.09,0.172,-0.271,5.52,5.82,1.47,5.93,2.11,4.13,4.4,4.95,4.66,0.751,5.29,4.08,0.834,2.26
ACAGACAGGTAAGTGAAGGTAACTCAGCTGGACG,-0.107,0.305,0.744,-0.0686,-0.111,-0.306,0.283,-0.575,0.213,0.109,-0.171,-0.116,0.263,-0.281,-0.0799,0.972,-0.0252,-0.27
CCTACTGGGCCAAGGTCATGGATCAGTCAAAGCA,3.36,4.9,-0.856,-0.00696,0.941,3.26,0.388,3.81,0.247,3.53,3.54,4.16,3.48,-0.0426,3.95,3.71,2.5,1.68
TCTCGTAGGACACGAAAGGTCAGAGCTCGACATC,1.81,1.71,-0.191,0.17,3.44,3.94,0.393,4.37,1.1,4.02,4.53,4.69,5.29,1.16,4.44,3.28,0.778,0.852
CCTGCCAGGTCAATGGTCAGCTAAAGCAGCTCGC,1.49,2.41,-0.936,-1.59,0.763,1.6,-0.223,1.96,-0.54,3.66,3.05,3.74,4.06,1.44,2.57,3.19,1.4,0.0635
TCTCGGAGGACACGACAGGTCAGAGCTCGACATC,0.919,0.745,0.0844,-0.496,0.53,1.27,-0.142,1.6,0.0819,2.62,2.87,2.35,3.16,0.685,1.41,2.96,1.04,0.677
ATATGTAAGTTATCGGGTCATTCAGTTTGCGCAT,2.89,3.27,1.57,1.8,1.64,3.39,6.97,2.93,1.29,2.05,2.48,2.12,1.48,1.61,2.59,3.24,2.84,3.74
TAACCTAGGTCATTCAGGGGCCAGTATAGAAAGC,3.77,4.77,0.824,0.744,2.96,3.09,0.651,4.06,0.531,4.33,3.95,6.73,5.25,2.62,3.87,3.83,1.26,2.58
CTACCAAGGTGAAAAAGGTCGTTGATTACTATTC,1.42,1.39,0.0289,-0.0502,0.878,2.31,1.09,2.56,0.555,2.02,2.39,2.01,1.33,1.01,2.21,2.42,0.518,1.4
ACTATTAGTTGAAACGAGGGCAACCGATAGGTTG,0.662,1.73,1.09,0.692,0.274,2.71,0.569,1.38,0.873,1.27,1.25,1.01,1.11,0.84,0.792,3.41,0.358,1.1
TGTCAAAGTTCAAAGCTAACGTAAGTATCCACAC,0.771,3.82,1.34,1.18,2.01,4.29,3.01,3.5,1.14,5.04,3.48,5.47,5.72,4.37,4.59,1.76,-0.21,3.56
TCATATAGGTAAATGCTAGGTGAACGTCCGATCT,4.03,2.94,0.935,1.01,0.675,0.493,0.0506,0.769,0.634,0.536,0.575,0.645,0.417,1.4,0.952,1.56,0.84,0.0802
AGAACGTGGGCACGCTGAGTTGATAGCAGAGTAG,-0.231,-0.143,0.109,-0.419,-0.518,-0.542,-0.719,-0.528,-0.906,-0.0707,-0.561,-0.224,-0.0604,-0.279,-0.0635,-0.485,-0.747,-0.131
TCATATAGGTAATACATGTGAAAGTCGGCATCTA,3.84,2.56,1.65,1.42,0.451,0.682,0.0389,1.03,0.882,0.439,-0.0768,0.625,0.544,1.57,1.14,0.246,-0.0874,0.128
GCTGCTAGGTCAGGTTGGTCAGCTCACGGGTACG,3.01,2.19,-0.391,-0.956,0.943,0.37,0.00075,0.901,0.262,3.26,2.66,2.78,3.52,0.658,1.28,1.84,0.901,0.536
CAAACTAGGGCAAGGTCAAAGTCGGTTTGTGCCA,7.65,7.58,2.3,3.24,3.66,4.71,1.95,4.96,2.12,4.14,4.09,4.67,4.49,2.41,4.63,3.75,2.34,3.52
TTTTGTAGATCAACAGGAGGTTAAGAAAGATCGA,1.26,1.98,1.18,1.43,0.903,0.932,0.512,1.34,1.05,0.73,0.787,1.04,0.47,-0.291,1.23,1.23,0.167,0.336
CCGACTGGGGAAAGGTTACCATAACGCACAGCCA,0.181,0.852,-0.712,-0.726,1.01,1.26,0.0491,1.9,0.439,1.74,1.86,1.66,0.984,-0.493,2.28,1.13,-0.224,-0.242
CTACCAAGGTGACCAAGGTCGTTGATTACTATTC,1.56,2.32,-0.302,-0.385,0.966,2.3,1.04,2.16,-0.214,1.65,1.86,1.47,1.08,1.1,1.66,2.92,1.76,2.06
TCTATTAGTTGATTAGGTCAACCGAAACAGCGGA,2.89,3.1,1.43,1.8,2.28,2.03,0.923,2.56,1.9,2.73,3.09,2.8,2.68,1.55,2.1,3.1,2.74,1.2
ACTCGGAGGACAAAGGCCAGAGCTACGCCAGTGA,-0.0476,-0.304,-0.91,-1.31,-0.117,-0.788,-0.627,-0.794,-0.32,1.44,0.873,0.907,1.26,0.472,-0.212,0.389,-0.475,-0.537
CGTGCAAGGTCATAGGAGGTCAGTGAAGACAGAT,3.54,4.74,1.77,-0.0772,4.07,7.21,4.19,6.63,2,5.41,5.38,7.04,7.51,4.08,7.22,5.44,2.87,4.63
ATATGTCGGTTATCGGGTCATTCAGTTTGCGCAT,3.75,4.28,1.98,2.05,2.12,3.32,7.06,3.02,0.924,2.11,2.64,2.72,2.04,1.42,2.51,3.14,2.54,3.21
TCTTGAAGATCAAGCAGGTTAAGAAAGCCTGAGT,1.28,-0.366,0.0587,-0.888,-0.603,0.456,-0.168,0.215,-1.22,0.0323,-0.113,-0.172,-0.516,0.456,0.318,0.216,-0.679,-0.115
ATCTCTAGGTAAAGATAGTTCAGTGGATGCAAAT,1.85,1.54,0.905,0.158,0.189,0.971,0.373,0.0212,1.18,0.718,0.847,0.4,0.785,-0.122,0.17,0.667,0.0913,0.205
